Data on five compounds can be found in PubChem BioAssay.

Activity calls are given as the source filed them.

One experiment addresses Albumin (Bos taurus) (UniProt P02769). As to the kind of experiment: compounds binding labelled BSA control protein – biochemical, small-molecule microarray, Alexa647 label, 635/667 nm fluorescence, artefact control for SMM control protein annotation, profiling panel (AID 1118).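 Note: score merges 667 nm emission intensity and signal-to-noise per printed compound spot.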 As to conditions: BSA-A647 binding, fluorescence 635 nm, higher = more signal.
A short description of experiment [1]: probe aXIP binding to arrayed compounds – biochemical, NeuroSMM set, 635/667 nm fluorescence, primary screen (AID 1119).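 Note: probe is the protein aXip251-270 applied at 1 µg/mL to compound-printed slides; binding of probe to printed compounds measured as 667 nm fluorescence plus signal to noise.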 As to conditions: small-molecule microarray, higher = more signal, called active from +8 up or from −8 down.
Experiment [2] in a line: probe aNOTCH3 binding on compound microarray – biochemical, small-molecule microarray, 635/667 nm fluorescence, primary screen (AID 1120).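 Note: probe is a biotin-tagged antibody raised against NOTCH3 rather than NOTCH3 protein; score merges spot fluorescence near 667 nm with spot signal to noise.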 As to conditions: higher = more signal.
Experiment [3] in a line: probe aNOTCH2 binding on compound microarray – biochemical, small-molecule microarray, 635/667 nm fluorescence, primary screen (AID 1121).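 Note: score merges feature fluorescence read at 667 nm with its signal to noise.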 As to conditions: higher = more signal.
Experiment [4] addresses Carbonic anhydrase 2 (Homo sapiens) (UniProt P00918). As to the kind of experiment: compounds binding carbonic anhydrase 2 – biochemical, small-molecule microarray, Alexa647-labelled CAII, profiling panel (AID 1122). The conditions noted are these: CAII-A647 binding fluorescence, higher = more signal.
Experiment [5] can be described thus: COS7 lysate on small-molecule microarray, probe aHis, 635 nm (AID 1123).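 Note: z-score combines 667nm fluorescence intensity with signal-to-noise per printed compound spot.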 The conditions noted are these: COS7 cell lysate, fluorescence, higher = more signal.
Experiment [6] can be described thus: probe aLAP1 signal on lysate-treated microarray – cell lysate, small-molecule microarray, COS7 lysate, primary screen (AID 1124).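 Note: lysate comes from COS7 cells expressing LAP1 and is applied at 0.3 µg/mL; score merges spot fluorescence near 667 nm with signal-to-noise over triplicate slides.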 The conditions noted are these: probe aLAP1, fluorescence, higher = more signal.
For a further experiment, the system named is Sam68 (KHDRBS1). As to the kind of experiment: compounds binding KHDRBS1 protein – biochemical, small-molecule microarray, 635 nm fluorescence, primary screen (AID 1125).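 Note: score merges 667 nm channel intensity with signal to noise over triplicate slides.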 The conditions noted are these: higher = more signal.
Experiment [7] deals with Chordin-like protein 2 (CHRDL2). As to the kind of experiment: compounds binding chordin-like 2 – biochemical, small-molecule microarray, 635 nm fluorescence, primary screen (AID 1126).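 Note: printed compound slides probed with Chrdl2 protein at 4 µg/mL for 1 h at 4 C; score merges 667 nm emission intensity with signal to noise over three replicate slides.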 The conditions noted are these: fluorescence 635 nm, higher = more signal.
Experiment [8] deals with Concanavalin-A (Canavalia ensiformis) (UniProt P02866). As to the kind of experiment: compounds binding concanavalin A lectin – biochemical, small-molecule microarray, Alexa647 label, 635 nm, artefact control for SMM control protein annotation, primary screen (AID 1127).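 Note: z combines 667 nm emission intensity with signal-to-noise across three replicate slides.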 As to conditions: ConA-A647 binding fluorescence, higher = more signal.
Experiment [9] is described as follows: compounds binding Alexa647 anti-His antibody – biochemical, small-molecule microarray, 635 nm fluorescence, artefact control for SMM control protein annotation, primary screen (AID 1128).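 Note: score merges feature fluorescence with signal-to-noise for each printed compound spot.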 As to conditions: higher = more signal.
Experiment [10] deals with Human papillomavirus type 1a E7 protein (residues 1-88). As to the kind of experiment: HPV1a E7 small-molecule binders, primary screen, biochemical, small-molecule microarray, residues 1-88, 635 nm (AID 1129). The conditions noted are these: small-molecule microarray binding, fluorescence 635 nm; higher = more signal.
For experiment [11], the target named is Focal adhesion kinase 1 (Homo sapiens) (UniProt Q05397). As to the kind of experiment: PTK2 protein binding on printed compound slides – biochemical, small-molecule microarray, 635/667 nm fluorescence, BSA, DTT, primary screen (AID 1130).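 Note: composite of spot emission at 667 nm and signal to noise over triplicate slides.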 The conditions noted are these: 635 nm fluorescence, higher = more signal.
The subject of experiment [12] is Fibrinogen (Alexa647-labelled). As to the kind of experiment: Alexa647-fibrinogen binding to printed small molecules – biochemical, small-molecule microarray, 635/667 nm fluorescence, artefact control for SMM control-protein annotation, profiling panel (AID 1131).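 Note: z-score merges 667 nm fluorescence with per-spot signal-to-noise over triplicate slides.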 As to conditions: fibrinogen-A647 binding fluorescence, higher = more signal.
In experiment [13] the target is Follistatin (Homo sapiens) (UniProt P19883). As to the kind of experiment: FST protein binding to printed compounds – biochemical, small-molecule microarray, 635/667 nm fluorescence, primary screen (AID 1132). As to conditions: 635 nm fluorescence, higher = more signal.
Experiment [14] addresses Fibroblast growth factor 2 (Homo sapiens) (UniProt P09038). The experiment in a line: basic fibroblast growth factor binding to printed compounds – biochemical, small-molecule microarray, 635/667 nm fluorescence, primary screen (AID 1133). As to conditions: FGF2, fluorescence 635/667, higher = more signal.
Experiment [15] can be described thus: JC-1 mitochondrial potential readout, lung cancer cells – cell-based, A549, JC-1 fluorescence, basal, 24 h, 100 nL, profiling panel (AID 1138).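 Note: A549 lung adenocarcinoma cells under basal conditions with no added stimulus; test concentration not given here.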 As to conditions: higher = more signal.
For a further experiment, the system named is Lefty1. The experiment in a line: Lefty1 protein binding to printed compounds – biochemical, small-molecule microarray, 635/667 nm fluorescence, primary screen (AID 1139). The conditions noted are these: fluorescence 635/667, higher = more signal.
Experiment [16] relates to wheat germ agglutinin (Triticum aestivum), Alexa647-labelled. The experiment in a line: Alexa647-WGA lectin binding to printed small molecules – biochemical, small-molecule microarray, 635/667 nm fluorescence, artefact control for SMM control-protein annotation, profiling panel (AID 1140).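 Note: score merges 667 nm feature emission with signal to noise over triplicate slides.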 The conditions noted are these: WGA-A647 binding, 635 nm fluorescence, higher = more signal.

Experiment [17] deals with Luciferin 4-monooxygenase (Photinus pyralis) (UniProt P08659). The experiment in a line: inhibition of purified Photinus pyralis luciferase – biochemical, luminescence, purified enzyme, 2006 set, primary screen (AID 1141).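 Note: cell-free assay with purified firefly luciferase at 100 ng per well in PBS; test concentration not given here.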 The conditions noted are these: purified firefly luciferase, SteadyGlo luminescence, 30 min; higher = more signal, called active from +8 up or from −8 down.
Luciferin 4-monooxygenase (Photinus pyralis), sequence (P08659 whole entry, looked up): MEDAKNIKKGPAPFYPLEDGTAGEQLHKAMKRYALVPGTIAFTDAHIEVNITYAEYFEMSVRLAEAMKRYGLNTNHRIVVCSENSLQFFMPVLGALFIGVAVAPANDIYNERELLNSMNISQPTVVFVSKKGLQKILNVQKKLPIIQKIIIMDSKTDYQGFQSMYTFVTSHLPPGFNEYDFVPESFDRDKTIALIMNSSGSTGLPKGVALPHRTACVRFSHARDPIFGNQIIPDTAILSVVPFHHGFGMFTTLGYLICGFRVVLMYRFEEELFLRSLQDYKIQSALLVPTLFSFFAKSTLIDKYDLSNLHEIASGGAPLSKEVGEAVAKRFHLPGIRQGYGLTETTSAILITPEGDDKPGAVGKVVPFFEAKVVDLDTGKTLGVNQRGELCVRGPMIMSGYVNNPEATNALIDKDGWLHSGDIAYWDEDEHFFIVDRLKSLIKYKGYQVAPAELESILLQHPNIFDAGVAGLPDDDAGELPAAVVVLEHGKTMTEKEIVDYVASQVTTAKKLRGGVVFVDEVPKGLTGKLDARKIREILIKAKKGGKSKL

Fibroblast growth factor 2 (Homo sapiens), sequence (P09038 whole entry, looked up): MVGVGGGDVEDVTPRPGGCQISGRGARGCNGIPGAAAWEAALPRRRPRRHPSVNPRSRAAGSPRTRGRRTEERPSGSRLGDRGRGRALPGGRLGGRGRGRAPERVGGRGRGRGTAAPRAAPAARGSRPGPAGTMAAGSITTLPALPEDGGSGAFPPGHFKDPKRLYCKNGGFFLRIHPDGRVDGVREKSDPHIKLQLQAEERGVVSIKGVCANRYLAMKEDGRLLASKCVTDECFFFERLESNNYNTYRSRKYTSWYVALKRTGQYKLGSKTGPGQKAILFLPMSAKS
Albumin (Bos taurus), sequence (P02769 whole entry, looked up): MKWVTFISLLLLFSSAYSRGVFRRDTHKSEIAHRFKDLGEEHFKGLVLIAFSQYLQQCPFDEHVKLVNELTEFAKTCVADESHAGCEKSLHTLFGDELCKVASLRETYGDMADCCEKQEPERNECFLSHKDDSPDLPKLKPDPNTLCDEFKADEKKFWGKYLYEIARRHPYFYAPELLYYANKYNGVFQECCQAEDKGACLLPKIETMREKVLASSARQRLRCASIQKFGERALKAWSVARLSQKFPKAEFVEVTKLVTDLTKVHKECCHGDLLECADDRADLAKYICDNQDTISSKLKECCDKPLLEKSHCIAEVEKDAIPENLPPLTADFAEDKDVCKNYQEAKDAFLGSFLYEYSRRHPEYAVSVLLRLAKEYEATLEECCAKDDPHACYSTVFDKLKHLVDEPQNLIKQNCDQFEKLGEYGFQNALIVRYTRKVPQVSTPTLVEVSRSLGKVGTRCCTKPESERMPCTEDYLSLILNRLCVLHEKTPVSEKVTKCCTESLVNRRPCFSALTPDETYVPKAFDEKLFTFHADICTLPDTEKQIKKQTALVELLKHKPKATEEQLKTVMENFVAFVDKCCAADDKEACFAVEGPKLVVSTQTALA
Concanavalin-A (Canavalia ensiformis), sequence (P02866 whole entry, looked up): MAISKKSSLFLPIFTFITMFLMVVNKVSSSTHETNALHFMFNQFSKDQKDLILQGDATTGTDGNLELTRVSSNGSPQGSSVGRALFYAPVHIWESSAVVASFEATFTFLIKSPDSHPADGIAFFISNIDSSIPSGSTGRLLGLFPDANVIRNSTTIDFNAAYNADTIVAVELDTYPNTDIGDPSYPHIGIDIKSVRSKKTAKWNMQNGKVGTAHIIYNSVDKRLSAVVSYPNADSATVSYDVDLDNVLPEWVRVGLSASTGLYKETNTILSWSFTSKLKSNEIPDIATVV
Focal adhesion kinase 1 (Homo sapiens), sequence (Q05397 whole entry, looked up): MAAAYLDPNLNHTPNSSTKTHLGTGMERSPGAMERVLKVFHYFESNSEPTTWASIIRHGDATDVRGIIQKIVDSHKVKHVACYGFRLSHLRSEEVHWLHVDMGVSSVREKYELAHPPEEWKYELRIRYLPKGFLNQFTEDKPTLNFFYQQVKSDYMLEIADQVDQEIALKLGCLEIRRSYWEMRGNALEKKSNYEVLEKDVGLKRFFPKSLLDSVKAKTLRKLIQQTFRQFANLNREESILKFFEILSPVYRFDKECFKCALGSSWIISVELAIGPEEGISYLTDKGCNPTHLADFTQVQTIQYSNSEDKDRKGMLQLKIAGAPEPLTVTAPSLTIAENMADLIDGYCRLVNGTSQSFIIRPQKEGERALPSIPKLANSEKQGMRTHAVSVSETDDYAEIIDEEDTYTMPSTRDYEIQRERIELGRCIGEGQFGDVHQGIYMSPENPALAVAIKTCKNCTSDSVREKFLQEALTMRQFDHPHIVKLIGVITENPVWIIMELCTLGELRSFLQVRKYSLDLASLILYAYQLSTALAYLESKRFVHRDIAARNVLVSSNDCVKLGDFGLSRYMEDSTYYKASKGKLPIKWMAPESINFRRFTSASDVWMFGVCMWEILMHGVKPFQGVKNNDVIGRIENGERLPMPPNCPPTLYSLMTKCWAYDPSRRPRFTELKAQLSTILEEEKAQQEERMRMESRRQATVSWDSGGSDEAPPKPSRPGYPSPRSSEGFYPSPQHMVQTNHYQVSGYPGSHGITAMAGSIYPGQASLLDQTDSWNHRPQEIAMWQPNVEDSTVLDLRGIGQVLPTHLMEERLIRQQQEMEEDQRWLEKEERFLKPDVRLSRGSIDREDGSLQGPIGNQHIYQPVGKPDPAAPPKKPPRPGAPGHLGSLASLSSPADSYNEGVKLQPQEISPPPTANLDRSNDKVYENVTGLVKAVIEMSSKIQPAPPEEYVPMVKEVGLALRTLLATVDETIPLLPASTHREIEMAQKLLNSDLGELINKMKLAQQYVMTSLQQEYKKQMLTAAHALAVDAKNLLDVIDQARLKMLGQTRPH
Follistatin (Homo sapiens), sequence (P19883 whole entry, looked up): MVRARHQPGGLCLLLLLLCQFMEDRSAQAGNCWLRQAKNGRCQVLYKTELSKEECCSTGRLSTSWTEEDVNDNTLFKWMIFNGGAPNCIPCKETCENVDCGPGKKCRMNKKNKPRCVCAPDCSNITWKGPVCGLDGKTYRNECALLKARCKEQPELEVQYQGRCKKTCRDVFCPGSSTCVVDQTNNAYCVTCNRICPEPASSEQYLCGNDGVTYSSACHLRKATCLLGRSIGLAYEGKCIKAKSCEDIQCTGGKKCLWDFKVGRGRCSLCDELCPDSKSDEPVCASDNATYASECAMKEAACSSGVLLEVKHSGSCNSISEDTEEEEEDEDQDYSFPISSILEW

For the compound `CN(C)C(=O)[C@@]1(Cc2ccccc2)COC(c2ccc(OCCCO)cc2)=N1`, the composite z-score was 0.66 in the experiment with Albumin (Bos taurus); -0.507 in experiment [2]; -0.308 in experiment [3]; 0.541 in experiment [4]; 2.86 in experiment [5]; 0.178 in experiment [6]. Also, the composite z-score in the experiment on Sam68 (KHDRBS1) turned out to be 0.581; in [7] it was 0.26; in experiment [8] it was 0.113; in [9] it was 0.468; in [10], 0.672; in [11], 0.292. For the same compound, the composite z-score in experiment [12] is 0.414; in [13] it was -0.13; in experiment [14] it was -0.0827; in the experiment with Lefty1, -1.51; in experiment [16], 0.298. Further, in experiment [1], the composite Z-score was -0.655 (inactive). The z-score was 1.18 in experiment [15] and -2.68 (inactive) in [17].
Regarding `COc1cc2c(cc1O)C(c1cccs1)N(Cc1sc3ccccc3c1Cl)CC2` (stereo not given), the composite z-score came to 0.931 in the experiment with Albumin (Bos taurus); 0.173 in [2]; 0.0294 in experiment [3]; 0.587 in [4]; 2.04 in [5]; 1.17 in experiment [6]. In addition, the composite z-score in the experiment on Sam68 (KHDRBS1) was determined as 1.3; in [7], 0.613; in experiment [8], 1.07; in experiment [9] it was 2.64; in experiment [10], 1.28; in [11], 0.379. The composite z-score came out at 1.01 in experiment [12]; 1.14 in experiment [13]; 0.841 in [14]; 0.72 in the experiment with Lefty1; 1.19 in [16]. The composite Z-score in experiment [1] was -0.818 (inactive). In addition, the z-score in experiment [15] was -0.702; in experiment [17] it was -0.42 (inactive).
As to `COc1ccc(C(O)C2C=CC3C(=O)N(c4ccccc4)C(=O)C3N2Nc2ccccc2)cc1` (stereo not given), the composite z-score is 1.01 in the experiment with Albumin (Bos taurus); 0.331 in experiment [2]; -0.0501 in experiment [3]; 0.781 in experiment [4]; 2.89 in experiment [5]; 0.326 in experiment [6]. Further, the composite z-score was 1.17 with Sam68 (KHDRBS1); -0.154 in experiment [7]; 1.14 in experiment [8]; 0.85 in experiment [9]; 1.08 in experiment [10]; 0.72 in [11]. The composite z-score in experiment [12] was 1.01; in [13], 0.955; in [14], 0.0088; with Lefty1 it was 0.817; in experiment [16] it was 1.1. In addition, in experiment [1], the composite Z-score is -0.135 (inactive). Besides, the z-score in experiment [15] is 0.204; in [17], -0.182 (inactive).
As for `COc1ccc(NC(=O)O[C@H]2[C@@H]3OC(=O)[C@H](Cc4cccc(Br)c4)C/C=C/C[C@@H](Cc4cccc(Br)c4)C(=O)O[C@H]3[C@@H](OC)O[C@@H]2CO)cc1`, the composite z-score worked out at 0.259 in the experiment with Albumin (Bos taurus); 0.111 in experiment [2]; 0.683 in experiment [3]; 0.507 in [4]; 0.84 in experiment [5]; 0.782 in experiment [6]. The composite z-score with Sam68 (KHDRBS1) is 0.355; in experiment [7], 0.145; in experiment [8], 0.173; in experiment [9], 0.66; in experiment [10], 0.632; in [11], 1.73. The composite z-score is 0.145 in [12]; 0.358 in experiment [13]; 0.293 in [14]; 1.16 with Lefty1; 0.464 in experiment [16]. Besides, in experiment [1], the composite Z-score was 0.878 (inactive). Also, the values for the z-score in [15] and in experiment [17] were 1.69 and -1.29 (inactive), respectively.
Consider `CC(C)C[C@@H]1NC(=O)[C@H]2C[C@@H](C(=O)NCCCCCN)[C@@H](c3cccc(OCCO)c3)N2C1=O`, for which the composite z-score was 0.299 with Albumin (Bos taurus); -0.495 in [2]; -0.146 in [3]; 0.695 in experiment [4]; 1.27 in [5]; 1.16 in experiment [6]. Further, the composite z-score is 0.166 with Sam68 (KHDRBS1); 0.292 in experiment [7]; 0.661 in [8]; 1.22 in [9]; 0.334 in experiment [10]; -0.0639 in experiment [11]. In addition, the composite z-score in experiment [12] was 0.133; in experiment [13], -0.214; in experiment [14] it was 0.181; with Lefty1, -0.813; in [16] it was 0.817. The composite Z-score in experiment [1] was 1.26 (inactive). Further, the z-score in [15] is 0.34; in experiment [17] it was -1.07 (inactive).
